The record followed here is article PMC4336329 (PLoS ONE, 2015).

Molecules are shown by their SMILES. In all, about 310,000 compounds went through this assay and about 14,000 (4.5%) showed an effect of 50% or more. Effects have a minus sign here. For the sample, strong results were picked, then their nearest neighbours and some compounds at random.
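Further: peak tail current of the secondary pulse compared with the same well before compound.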

In this assay the target is human ether-à-go-go-related gene (hERG) potassium channel (human, UniProt Q12809). Briefly: primary screen, population patch clamp on CHO cells stably expressing hERG; higher = less effect of the substance.
human ether-à-go-go-related gene (hERG) potassium channel, sequence (Q12809 whole entry, looked up): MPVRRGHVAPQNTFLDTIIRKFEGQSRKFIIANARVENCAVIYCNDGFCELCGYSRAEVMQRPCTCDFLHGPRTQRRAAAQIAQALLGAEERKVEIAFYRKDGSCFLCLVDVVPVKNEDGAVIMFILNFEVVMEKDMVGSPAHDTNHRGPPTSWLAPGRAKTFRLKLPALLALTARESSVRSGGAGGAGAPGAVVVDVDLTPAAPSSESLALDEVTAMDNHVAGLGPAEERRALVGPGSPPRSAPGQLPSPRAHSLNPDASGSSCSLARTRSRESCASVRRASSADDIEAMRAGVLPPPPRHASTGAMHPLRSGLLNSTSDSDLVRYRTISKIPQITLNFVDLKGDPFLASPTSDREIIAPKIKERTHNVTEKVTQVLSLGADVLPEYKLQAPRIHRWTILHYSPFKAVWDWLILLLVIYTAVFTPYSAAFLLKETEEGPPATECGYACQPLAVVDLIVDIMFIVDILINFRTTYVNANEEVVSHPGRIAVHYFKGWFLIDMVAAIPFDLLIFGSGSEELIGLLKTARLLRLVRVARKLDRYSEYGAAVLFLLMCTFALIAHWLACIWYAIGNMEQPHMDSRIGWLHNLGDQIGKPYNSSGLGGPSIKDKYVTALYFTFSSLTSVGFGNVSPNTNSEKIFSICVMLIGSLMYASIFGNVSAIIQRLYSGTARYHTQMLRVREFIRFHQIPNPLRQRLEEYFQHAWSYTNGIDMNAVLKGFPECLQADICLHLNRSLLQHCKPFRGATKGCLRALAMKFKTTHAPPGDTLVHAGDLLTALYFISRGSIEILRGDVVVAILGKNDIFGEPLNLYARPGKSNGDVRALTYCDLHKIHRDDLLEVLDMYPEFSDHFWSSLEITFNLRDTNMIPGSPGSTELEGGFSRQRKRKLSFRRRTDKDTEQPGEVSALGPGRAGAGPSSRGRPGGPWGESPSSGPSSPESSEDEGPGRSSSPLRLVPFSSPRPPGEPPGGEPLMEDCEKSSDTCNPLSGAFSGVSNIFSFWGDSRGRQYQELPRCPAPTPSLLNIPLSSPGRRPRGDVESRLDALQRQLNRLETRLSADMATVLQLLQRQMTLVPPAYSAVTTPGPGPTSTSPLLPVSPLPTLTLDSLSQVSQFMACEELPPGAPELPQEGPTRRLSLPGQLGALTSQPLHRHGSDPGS
As for `O=C(NCC1CCCO1)c1ccc(COc2ccc(Cl)cc2)cc1` (stereo not drawn), the “hERG current change (%, negative = inhibition) at 10uM” value is listed as -11.9%. With `COC(=O)c1ccc(-c2ccco2)n1Cc1ccccc1Cl`, the “hERG current change (%, negative = inhibition) at 10uM” value is -1.48%. With `O=C(Nn1cc(C(=O)N2CCN(c3ccccc3F)CC2)c2ccccc2c1=O)c1cnccn1`, the “hERG current change (%, negative = inhibition) at 10uM” value is on record as 2.84%. The figure for `CN1CCC(=NOc2ccc([N+](=O)[O-])cc2)CC1` is -74.8%; for `C/C(=N\O)c1ccc2c(c1)OCCO2` it is 14.3%; for `COc1ccc(-n2c(CN3CCN(Cc4ccccc4)CC3)nc3ccc([N+](=O)[O-])cc3c2=O)c(OC)c1` it is -51.1%. The figure for `CCCn1c(N)c(Sc2ccc([N+](=O)[O-])cc2)c(=O)n(CCC)c1=O` is -83.8%; for `Cc1ccc(-n2c(=O)c(C#N)cc3c(=O)n4cccc(C)c4nc32)cc1` it is 1.03%; for `CCCCN(CCO)CCCC` it is 14%. For the compound `C=CCOc1ccc(C(=O)n2cc(C(=O)OC)c3ccccc32)cc1`, the “hERG current change (%, negative = inhibition) at 10uM” value is 9.62%. Turning to `CC(O)CNc1cnccn1` (stereo not drawn), the “hERG current change (%, negative = inhibition) at 10uM” value is 8.76%. The figure for `CC(=O)[O-].[K+].c1ccc2c(c1)OCCOCCOc1ccccc1OCCOCCO2` is -74.7%.

`CCC1CCCCN1C(=O)CSc1nc2ccsc2c(=O)n1Cc1ccccc1` (stereo not drawn): the “hERG current change (%, negative = inhibition) at 10uM” value is -78.3%. The figure for `O=C(NCC1COCCO1)C1CCN(S(=O)(=O)c2ccccc2)CC1` (stereo not drawn) is -7.05%; for `CN(C)c1ccc(NC(=O)c2cccc([N+](=O)[O-])c2)c2ccccc12` it is -4.86%; for `CC(Oc1ccc(Br)cc1)C(=O)NC1CCCCCC1` (stereo not drawn) it is -12.4%. The figure for `CCOCCCNC(=S)N(CCN(CC)CC)Cc1cc2cc3c(cc2[nH]c1=O)OCCO3` is 7.75%; for `CC1CCN(CCCCOc2ccccc2Br)CC1` it is -48.9%. The figure for `COc1cccc(/C=N/NC(=O)C(C)n2nnc3ccccc32)c1` (stereo not drawn) is -1.1%; for `CN(C(=O)c1ccc(OC2CCN(Cc3ccccn3)CC2)cc1)C1CCCCC1` it is -9.82%.

Regarding `COc1ccc(CCN(C)C2CCCN(S(=O)(=O)c3ccccc3F)C2)cc1OC` (stereo not drawn), the “hERG current change (%, negative = inhibition) at 10uM” value was -64.3%. The figure for `Brc1cccc(OCCCCN2CCCCC2)c1.O=C(O)C(=O)O` is -68.9%.

As to `c1ccc(-c2noc(CC3CCCCC3)n2)nc1`, the “hERG current change (%, negative = inhibition) at 10uM” value came out at 6.32%. The figure for `CC(=O)c1ccc(NC(=O)Cn2cnc(S(=O)(=O)N3CCC(C)CC3)c2)cc1` is 21.4%; for `CCOC(=O)N1CCN(CCCc2ccccc2)CC1` it is -6.26%; for `CC(C)C(=O)Nc1ccc2c(c1)nc(CCN1CCCCC1)n2C` it is -0.778%. Turning to `COc1ccccc1N(Cc1ccccc1)S(=O)(=O)c1cccc(C(=O)NC2CC(C)(C)NC(C)(C)C2)c1`, the “hERG current change (%, negative = inhibition) at 10uM” value was -73.4%. The figure for `CCCCCCCCNC(=O)c1cnccn1` is -7.1%.

On to `O=C1C2C(C(=O)N1c1nccs1)C1C=CC2C12CC2` (stereo not drawn), for which the “hERG current change (%, negative = inhibition) at 10uM” value came to -8.95%. The figure for `Cc1ccc(C2(C)NC(=O)N(CC(=O)N3CCN(S(=O)(=O)c4cccs4)CC3)C2=O)cc1` (stereo not drawn) is -31.9%; for `COc1cc(NC(=O)CN(C)S(=O)(=O)c2ccc(C)cc2)cc(OC)c1` it is -19.9%; for `CN(CC(=O)Nc1ccc(Cl)cc1F)C1CCS(=O)(=O)C1` (stereo not drawn) it is -20.6%. The figure for `CCCNC(=O)c1csc(Nc2cccc3ccccc23)n1` is -30%; for `CC(Oc1ccc(F)cc1)C(=O)N(CCC1=CCCCC1)c1c(N)n(Cc2ccccc2)c(=O)[nH]c1=O` (stereo not drawn) it is -52%; for `CC12CCC(=O)N1C(C(=O)NCc1ccc(Cl)cc1Cl)CS2` (stereo not drawn) it is -0.564%. The figure for `CCN(CC)CCCN(C(=O)c1cccc(C)c1)c1nc(-c2ccc(OC)cc2)cs1` is -78.2%; for `CCN(CC)CCNC(=S)Nc1ccc2nc(N3CCCC3)cc(C)c2c1` it is -8.93%. On to `COc1ccc(CCNC(=O)C(=O)NCc2cccs2)cc1OC`, for which the “hERG current change (%, negative = inhibition) at 10uM” value was 8.95%. For `CCOc1ccc(NC(=O)CN(C)C(=O)c2cc(-c3ccc(OC)cc3)nc3ccccc23)cc1OCC`, the “hERG current change (%, negative = inhibition) at 10uM” value turned out to be -2.15%. With `CCSc1nnc([C@H](Cc2c[nH]c3ccccc23)NC(=O)OC(C)(C)C)o1`, the “hERG current change (%, negative = inhibition) at 10uM” value amounted to -21.5%. The figure for `CCCc1[nH]nc2c1C(c1ccc(OC)c(Cn3nnc4ccccc43)c1)C(C#N)=C(N)O2` (stereo not drawn) is -29.1%; for `CC1(C)CC(=O)c2cc(OCC(=O)NCCCN3CCN(c4ccccc4F)CC3)ccc2O1` it is -47.4%. The figure for `NS(=O)(=O)c1ccc(NCc2cc(Cl)ccc2OCc2ccccc2F)cc1` is -2.13%; for `COc1ccc(C(=O)OCCNC(=O)c2c(Cl)nc3ccccn23)cc1.Cl` it is -6.58%; for `CC(=O)c1ccccc1OCC(O)CN1CCN(CCN2C(=O)c3cccc4cccc(c34)C2=O)CC1` (stereo not drawn) it is -73.3%.

For `CCOC(=O)Cc1cc(=O)n2[nH]c(-c3ccc(Cl)cc3)cc2n1`, the “hERG current change (%, negative = inhibition) at 10uM” value is -20.4%. The figure for `Cc1cc(C(=O)Nc2nc3c(s2)CCCC3)no1` is -16.8%; for `O=C(OCCCN1CCCCC1)c1ccc(O)cc1` it is -54.6%.
